Reference: PubChem BioAssay (NCI)
The panel holds about 79,000 compounds, 15% with a hit somewhere; the sample as a whole holds those more often. Active and inactive are the calls of the source. Cut-off read from the data, not from the text of the source: active = growth inhibition above about 70%; inactive = the rest.

Legend:
[1] = NCI Yeast Anticancer Drug Screen. Data for the rad52 strain (AID 147);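 note: 0% = growth of vehicle-treated control cultures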; settings: S. cerevisiae rad52 mutant growth inhibition, active compounds read high
How it was run: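 Growth of repair-deficient yeast cells was compared between compound-treated and vehicle-treated cultures to give percent inhibition.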

[2] = NCI Yeast Anticancer Drug Screen. Data for the wt1 strain (AID 149);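 note: 0% = growth of vehicle-treated wt1 cultures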; settings: S. cerevisiae wt1 strain (SPY 50644) growth inhibition, active compounds read high
How it was run: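 Each compound is tested on wt1 yeast and the loss of growth versus vehicle gives the inhibition value.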

[3] = NCI Yeast Anticancer Drug Screen. Data for the rad50EPP+ strain (AID 151);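 note: 0% = growth of vehicle-treated control cultures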; settings: S. cerevisiae rad50 mutant strain, active compounds read high
How it was run: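 Measured: growth inhibition of rad50EPP+ yeast. Reference: vehicle-treated controls. Screen uses strains with defined genetic alterations in DNA damage repair or cell cycle control.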

[4] = NCI Yeast Anticancer Drug Screen. Data for the mgt1 strain (AID 153); settings: S. cerevisiae mgt1 mutant growth inhibition, active compounds read high
How it was run: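 Compounds were applied to mgt1 mutant yeast, and growth was then compared against vehicle-treated control cultures to give percent inhibition.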

[5] = NCI Yeast Anticancer Drug Screen. Data for the rad50 strain (AID 155);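 note: 0% = growth of vehicle-only cultures of the same strain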; settings: S. cerevisiae rad50 strain growth inhibition, active compounds read high
How it was run: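 Vehicle-treated cultures provide the reference for the growth inhibition reported for compound-exposed, repair-deficient yeast.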

[6] = NCI Yeast Anticancer Drug Screen. Data for the mec2-1 strain (AID 157); settings: S. cerevisiae mec2-1 strain, active compounds read high
How it was run: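 Compounds were applied to mec2-1 yeast cells. Their growth was then compared with that of vehicle-treated cultures to give growth inhibition.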

[7] = NCI Yeast Anticancer Drug Screen. Data for the rad14 strain (AID 159);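 note: 0% = growth of vehicle-treated control cultures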; settings: S. cerevisiae rad14 strain growth inhibition, active compounds read high
How it was run: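 Inhibition of growth is reported for a repair-deficient yeast mutant following compound treatment, calculated relative to cultures that received vehicle.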

[8] = NCI Yeast Anticancer Drug Screen. Data for the sgs1 mgt1 strain (AID 161);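 note: 0% = growth of cultures given vehicle only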; settings: S. cerevisiae sgs1 mgt1 strain, active compounds read high
How it was run: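 Compounds are added to genetically altered yeast, and growth is compared with cultures given vehicle alone to give percent inhibition.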

[9] = NCI Yeast Anticancer Drug Screen. Data for the CLN2oe strain (AID 163);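 note: 0% = growth of vehicle-only control cultures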; settings: S. cerevisiae CLN2oe strain, active compounds read high
How it was run: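 Cells of an engineered yeast line with disturbed cell-cycle regulation are treated with compound. Inhibition of growth is then calculated relative to the vehicle-treated reference.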

[10] = NCI Yeast Anticancer Drug Screen. Data for the cln2 rad14 strain (AID 165);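 note: 0% = growth equal to vehicle treated cultures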; settings: S. cerevisiae cln2 rad14 strain, active compounds read high
How it was run: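 Strain: cln2 rad14 yeast, altered in cell cycle control and DNA damage repair. Read-out: growth inhibition vs vehicle.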

[11] = NCI Yeast Anticancer Drug Screen. Data for the bub3 strain (AID 167); settings: S. cerevisiae bub3 mutant strain, active compounds read high
How it was run: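 Mutant yeast screening strain plus compound; vehicle-treated cultures serve as the 0% inhibition reference.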

[12] = NCI Yeast Anticancer Drug Screen. Data for the wt2 strain (AID 169); settings: S. cerevisiae wt2 strain growth inhibition, active compounds read high
How it was run: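 Growth of compound-treated yeast is measured and expressed as inhibition relative to vehicle-only controls.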

[13] = NCI Yeast Anticancer Drug Screen. Data for the mlh1 strain (AID 171);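 note: 0% = growth of vehicle-treated control cultures of the same strain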; settings: S. cerevisiae mlh1 strain growth inhibition, active compounds read high
How it was run: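 Test agents were incubated with yeast bearing a defined DNA damage repair or cell cycle control alteration; values are growth inhibition normalised to vehicle-treated cultures.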

[14] = NCI Yeast Anticancer Drug Screen. Data for the sgs1 strain (AID 173);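 note: 0% = growth of vehicle-only control cultures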; settings: S. cerevisiae sgs1 mutant, active compounds read high
How it was run: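 Strain with an altered DNA repair or cell cycle pathway exposed to compound. Growth then measured. Value = inhibition versus vehicle control.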

[15] = NCI Yeast Anticancer Drug Screen. Data for the rad18 strain (AID 177); settings: S. cerevisiae rad18 mutant growth inhibition, active compounds read high
How it was run: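 DNA-repair-defective yeast; compound treatment; growth inhibition scored against vehicle.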

[16] = at 5.0 µM (retest, dose inferred, filed as 0.5)
[17] = at 50.0 µM (retest, dose inferred, filed as 5.0)

Measured: growth inhibition

COc1cc2ccccc2c2cc([N+](=O)[O-])oc12
inactive: [2]; at 1.2 µM 4% | [2]; at 3.7 µM 6% | [2]; at 11.0 µM 15% | [2]; at 33.0 µM 29% | [2]; at 100.0 µM 36% | [4]; at 1.2 µM 2% | [4]; at 3.7 µM 11% | [4]; at 11.0 µM 26% | [4]; at 33.0 µM 43% | [4]; at 100.0 µM 59% | [6]; at 1.2 µM 23% | [6]; at 3.7 µM 39% | [6]; [16] 45% | [6]; at 11.0 µM 55% | [6]; at 33.0 µM 65% | [6]; [17] 62% | [6]; at 50.0 µM 53% | [8]; at 50.0 µM 60.9% | [9]; at 1.2 µM -8% | [9]; at 3.7 µM -6% | [9]; at 11.0 µM 4% | [9]; at 33.0 µM 19% | [9]; at 100.0 µM 24% | [11]; at 1.2 µM -21% | [11]; at 3.7 µM -21% | [11]; [16] 2% | [11]; at 11.0 µM -1% | [11]; at 33.0 µM 5% | [11]; [17] 14% | [11]; at 50.0 µM 3.55% | [11]; at 100.0 µM 7% | [12]; at 1.2 µM 5% | [12]; at 3.7 µM 11% | [12]; at 11.0 µM 23% | [12]; at 33.0 µM 36% | [12]; at 100.0 µM 51% | [13]; at 1.2 µM 7% | [13]; at 3.7 µM 10% | [13]; at 11.0 µM 21% | [13]; at 33.0 µM 41% | [13]; at 100.0 µM 60%
active: [1]; at 1.2 µM 82% | [1]; at 3.7 µM 88% | [1]; at 11.0 µM 91% | [1]; at 33.0 µM 91% | [1]; at 100.0 µM 91% | [3]; at 1.2 µM 82% | [3]; at 3.7 µM 86% | [3]; at 11.0 µM 91% | [3]; at 33.0 µM 90% | [3]; at 100.0 µM 88% | [5]; at 1.2 µM 79% | [5]; at 3.7 µM 88% | [5]; [16] 75% | [5]; at 11.0 µM 92% | [5]; at 33.0 µM 91% | [5]; [17] 76% | [5]; at 50.0 µM 78.2% | [5]; at 100.0 µM 88% | [6]; at 100.0 µM 78% | [7]; at 1.2 µM 91% | [7]; at 3.7 µM 93% | [7]; at 11.0 µM 95% | [7]; at 33.0 µM 94% | [7]; at 100.0 µM 93% | [8]; [16] 73% | [8]; [17] 76% | [10]; [16] 91% | [10]; [17] 84% | [10]; at 50.0 µM 84.3% | [14]; at 1.2 µM 79% | [14]; at 3.7 µM 84% | [14]; at 11.0 µM 89% | [14]; at 33.0 µM 89% | [14]; at 100.0 µM 89% | [15]; at 1.2 µM 96% | [15]; at 3.7 µM 96% | [15]; at 11.0 µM 95% | [15]; at 33.0 µM 94% | [15]; at 100.0 µM 88%
